Measurements from PubChem BioAssay (Tox21).
Inconclusive results are not listed. A call without a number means that no potency is given here. Values without a mark were called inactive. Active and inactive are the calls of the source. Calls come from the whole dose curve.

target: D(2) dopamine receptor (Homo sapiens) (UniProt P14416); assay: Dopamine D2 receptor (DRD2) small molecule agonists, cell-based qHTS assay (AID 1963594); settings: HEK293-DRD2 cAMP HTRF, agonist mode, 30 min; series mostly up to 92.4 µM; note: nearly all actives have a fitted effect of over 35% in size
Sequence (P14416 whole entry, looked up): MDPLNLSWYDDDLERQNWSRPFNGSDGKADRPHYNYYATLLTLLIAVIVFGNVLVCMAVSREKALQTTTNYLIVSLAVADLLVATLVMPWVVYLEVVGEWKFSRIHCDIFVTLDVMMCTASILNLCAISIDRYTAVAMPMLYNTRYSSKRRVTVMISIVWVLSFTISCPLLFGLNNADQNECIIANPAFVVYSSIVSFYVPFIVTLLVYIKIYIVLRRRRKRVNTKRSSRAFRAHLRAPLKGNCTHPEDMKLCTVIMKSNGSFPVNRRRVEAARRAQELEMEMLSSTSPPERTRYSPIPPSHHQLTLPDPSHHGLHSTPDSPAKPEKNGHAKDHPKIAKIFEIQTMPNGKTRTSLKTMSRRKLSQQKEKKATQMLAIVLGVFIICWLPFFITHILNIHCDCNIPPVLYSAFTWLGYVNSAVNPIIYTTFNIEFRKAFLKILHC
Text: National Center for Advancing Translational Sciences [NCATS]
Division of Preclinical Innovation [DPI]
U.S. Environmental Protection Agency [EPA]
National Institutes of Environmental Health Sciences [NIEHS]
National Toxicology Program [NTP]
U.S. Food and Drug Administration [FDA]
DRD2 is the D2 subtype of the dopamine receptor, which is coupled to Gi subtype of G protein-coupled receptor. This G protein-coupled receptor inhibits adenylyl cyclase activity. The DRD2-HEK293 cell line stably expressing D2 dopamine receptor can be used for screening agonists and antagonists of interactions between D2 and its ligands. The Hek293-DRD2 cAMP assay is based on HTRF technology. It measures changes of cAMP accumulation in response to Gi coupled GPCR activation or inhibition.
Tox21 Assay Protocol Summary:
DRD2-Hek293 cells were dispensed at 600 cells/3uL/well in 1536-well white plates using a Multidrop Dispenser. After the assay plates were incubated at a 37 C/5% CO2 incubator for 24 h, 1 uL of Ro20-1724 at final concentration of 0.1 mM was transferred to the assay plate by a Flying Reagent Dispenser. Following Ro20-1724 addition, 23 nL of compound dissolved in DMSO, positive controls or DMSO only was added to the assay plates via Wako pintool station. The assay plates were incubated at room temperature for 10 min. Next, 1 uL of NKH477 at 200nM was added into the plates. After the assay plates were incubated at room temperature for an additional 30 min, 2.5 ul/well of cAMP-d2 and 2.5 ul/well of anti-cAMP-cryptate were added respectively into the assay plates using a Flying Reagent Dispenser. The plates were incubated at room temperature for 1 h. The fluorescence intensity in the plates was measured at 340 nm excitation and 665 & 620 nm emission by an Envision plate reader.
Potency is the fitted concentration of half-maximal effect.

SMILES	Potency	activation
C=C(C)C1CCC(C)CC1O (stereo not given)	inactive	–
C=CCOc1c(Br)cc(C(C)(C)c2cc(Br)c(OCC=C)c(Br)c2)cc1Br	inactive	–
Nc1ccc(C(=O)N2CC3CC(CN(Cc4ccccc4)C3)C2)cc1	inactive	–
CC(C)[C@H](N)C(=O)OCCOCn1cnc2c(=O)[nH]c(N)nc21	inactive	–
CCCSS/C(CCO)=C(\C)N(C=O)Cc1cnc(C)nc1N	inactive	–
CCCCCCCCCCCCCCCCCCOS(=O)(=O)O	inactive	–
CCCCCCCCCCCCCC=O	–	1.32% [at 8.39 µM]
CCC(CO)(CO)COCC(CC)(CO)CO	inactive	–
CCN(CC)C(C)=O	inactive	–
Cc1ccco1	inactive	–
CCOC(=O)[C@H](CCc1ccccc1)N[C@@H](C)C(=O)N(CC(=O)O)C1Cc2ccccc2C1	inactive	–
O=C(CCc1ccc(O)cc1)c1c(O)cc(O)cc1O	inactive	–
COc1cc(CNC(=O)CCCC/C=C/C(C)C)ccc1O	inactive	–
COc1cc(O)cc(O)c1	inactive	–
ClC(Cl)(Br)Br	inactive	–
CCCC(c1cc(C(C)(C)C)c(O)cc1C)c1cc(C(C)(C)C)c(O)cc1C	inactive	–
CCN(CCO)CCCC(C)Nc1ccnc2cc(Cl)ccc12 (stereo not given)	–	4.56% [at 8.39 µM]
Nc1ncnc2c1ncn2[C@H]1CC[C@@H](CO)O1	inactive	–
CNc1c2c(nn1C)CCCC2	inactive	–
Cc1c(Cl)cccc1[N+](=O)[O-]	inactive	–

SMILES	Potency	activation
CC(C)(C)c1n[nH]c(=S)n(N)c1=O	inactive	–
C[C@]12C=CC(=O)C=C1[C@@H](F)C[C@@H]1[C@@H]2[C@@H](O)C[C@@]2(C)[C@H]1CC[C@]2(O)C(=O)CO	inactive	–
CCCCCCCC(C)=O	inactive	–
CCCCc1nc2cccnc2n1Cc1ccc(-c2ccccc2-c2nnn[nH]2)cc1	inactive	–
CCOC(=O)C1CC(=O)C(=C(O)C2CC2)C(=O)C1 (stereo not given)	inactive	–
CCCN(CCC)C(=O)C(CCC(=O)OCCCN1CCN(CCOC(=O)Cc2c(C)n(C(=O)c3ccc(Cl)cc3)c3ccc(OC)cc23)CC1)NC(=O)c1ccccc1 (stereo not given)	inactive	–
CCC1=C(C)CN(C(=O)NCCc2ccc(S(=O)(=O)NC(=O)NC3CCC(C)CC3)cc2)C1=O (stereo not given)	inactive	–
CCC=O	inactive	–
Cc1ccccc1CCO	inactive	–
CCN(CC)C(=O)N(CC)CC	inactive	–
O=c1[nH]sc2cc(Cl)ccc12	inactive	–
NC(=O)C(c1ccccc1)(c1ccccc1)[C@@H]1CCN(CCc2ccc3c(c2)CCO3)C1	inactive	–
Cc1nc(-c2ccc(OCC(C)C)c(C#N)c2)sc1C(=O)O	inactive	–
FC(F)(F)C(F)(F)C(F)(F)C(F)(F)C(F)(F)C(F)(F)C(F)(F)C(F)(F)C(F)(F)C(F)(F)F	–	-0.702% [at 8.39 µM]
CCOC(=O)Oc1ccc(CCNC(=O)[C@H](CCSC)NC(C)=O)cc1OC(=O)OCC	2370 nM (active)	–
CCc1cc(Cl)c(OC)c(C(=O)NC[C@@H]2CCCN2CC)c1O	inactive	–
Cc1oc(-c2ccccc2)nc1CCOc1ccc(C[C@H](Nc2ccccc2C(=O)c2ccccc2)C(=O)O)cc1	inactive	–
Nc1ccc(Cl)cc1[N+](=O)[O-]	inactive	–
CC(=O)Oc1cc(C(C)C)c(OCCN(C)C)cc1C	inactive	–
CC1CCCO1 (stereo not given)	inactive	–
